# Test results as given in PubChem BioAssay (EPA / NIEHS).
# Results filed as inconclusive are left out. Activity calls are given as the source filed them. Rule for the calls, unless noted: active = hit-call score of the fitted dose curve at least 0.9, where 1 is the maximum; inactive = score below 0.9.
# Assays:
# [1] = ATG_NF_kB_CIS: Attagene CIS-FACTORIAL HepG2 Assay for human Nuclear Factor Kappa B (NF-kB) (AID 2282991); details: HepG2 Attagene cis-factorial NF-kB reporter mRNA; actives raise or lower the signal
# Procedure, shortened: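 HepG2 cells transfected with cis-promoter-driven reporter units, so endogenous transcription factor activity is measured. Reporter mRNA quantified 24 h after dosing by RT-PCR and capillary electrophoresis, with bidirectional fitting against DMSO.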
# [2] = ATG_NRF2_ARE_CIS: Attagene CIS-FACTORIAL HepG2 Assay for human Nuclear Factor Erythroid 2 Related Factor 2 (NFR2) response to Antioxidant Response Elements (ARE) (AID 2282992); details: HepG2 Attagene ARE/NRF2 reporter, transcription factor activity; actives raise or lower the signal;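 for AC50: reporter mRNA level measured by RT-PCR and capillary electrophoresis fluorescence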
# Procedure, shortened: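 Fluorescence intensity of reporter-specific cDNA fragments, separated by capillary electrophoresis, reflects mRNA induction in transfected HepG2 cells at 24 h. Activity is fitted bidirectionally, DMSO serving as baseline.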
# [3] = ATG_Oct_MLP_CIS: Attagene CIS-FACTORIAL HepG2 Assay for human Octamer-Binding Transcription Factor (Oct) (AID 2282993); details: HepG2 Attagene cis-factorial Oct reporter, mRNA; actives raise or lower the signal
# Procedure, shortened: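 Using HepG2 cells bearing transfected cis-reporter constructs, mRNA induction was read after 24 h by fluorescent RT-PCR and capillary electrophoresis, with DMSO defining baseline for gain- or loss-of-signal fits.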
# [4] = biological target: Cellular tumor antigen p53 (Homo sapiens) (UniProt P04637); assay: ATG_p53_CIS: Attagene CIS-FACTORIAL HepG2 Assay for human p53 Transcription Factor (AID 2282994); details: HepG2 p53 cis-element reporter, Attagene mRNA; actives raise or lower the signal
# Procedure, shortened: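 Transiently transfected HepG2 (multiple cis reporter transcription units); exposure 24 h; reporter RNA via RT-PCR, 6-FAM extension, 2 h HpaI digest at 37 C, CE detection; DMSO baseline.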
# [5] = BSK_3C_TissueFactor: BioMAP Diversity Plus: 3C Assay for Tissue Factor Biomarker Activity (AID 2282997); details: BioMAP 3C HUVEC, tissue factor biomarker readout; actives raise or lower the signal
# Procedure, shortened: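 Tissue Factor measured by ELISA, 24 h after treatment of primary HUVEC in the BioMAP 3C setting.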
# [6] = BSK_3C_uPAR: BioMAP Diversity Plus: 3C Assay for Urokinase-type plasminogen activator receptor (uPAR) Biomarker Activity (AID 2282998); details: BioMAP 3C HUVEC, uPAR biomarker ELISA; actives raise or lower the signal
# Procedure, shortened: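 In this endothelial cell-based assay, human umbilical vein primary cells were treated with chemicals and harvested at 24 h. uPAR was quantified using ELISA, with gains or losses fitted relative to DMSO controls.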
# [7] = BSK_3C_VCAM1: BioMAP Diversity Plus: 3C Assay for Vascular cell adhesion molecule 1 (VCAM1) Biomarker Activity (AID 2282999); details: BioMAP 3C HUVEC, VCAM1 ELISA, cytokine-stimulated; actives raise or lower the signal
# Procedure, shortened: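 Activity fitted in both directions relative to DMSO, with ELISA measurement of the surface marker on primary HUVEC (3C) at 24 h post-treatment; parallel SRB staining (0.1% SRB, TCA-fixed, 560 nm) flagged overt cytotoxicity.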
# [8] = BSK_4H_Eotaxin3: BioMAP Diversity Plus: 4H Assay for Eotaxin 3 Biomarker Activity (AID 2283000); details: primary human endothelial cells (HUVEC); actives raise or lower the signal;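 for outcome: CCL26 protein level quantified by ELISA in parallel with SRB cytotoxicity check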
# Procedure, shortened: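 Eotaxin-3 (CCL26) levels were measured by ELISA in HUVEC primary cultures 24 h post-dosing. Gain or loss of signal was fitted in both directions, with DMSO serving as baseline and negative control.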
# [9] = biological target: human Peroxisome Proliferator-activated Receptor alpha (PPARa), PPARA (gene 5465) (UniProt Q07869); assay: ATG_PPARa_TRANS: Attagene TRANS-FACTORIAL HepG2 Assay for human Peroxisome Proliferator-activated Receptor alpha (PPARa) (AID 2283001; active = hit-call score of the fitted dose curve at least 0.9, where 1 is the maximum;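 for AC50: potency for gain of reporter signal over DMSO so agonist or activator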)
# Procedure, shortened: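 Reporter transcripts quantified by RT-PCR plus capillary electrophoresis after 24 h treatment, fitted upward relative to DMSO. Cells: human HepG2 transiently carrying multiple GAL4-UAS reporter units driven by NR-Gal4 chimeras.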
# [10] = biological target: human Peroxisome Proliferator-activated Receptor delta (PPARd), PPARD (gene 5467) (UniProt Q03181); assay: ATG_PPARd_TRANS: Attagene TRANS-FACTORIAL HepG2 Assay for human Peroxisome Proliferator-activated Receptor delta (PPARd) (AID 2283002; active = hit-call score of the fitted dose curve at least 0.9, where 1 is the maximum)
# Procedure, shortened: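 Cell-based TRANS reporter: HepG2, transient MRTU transfection, 24 h exposure. Readout = reporter mRNA (RT-PCR/CE, 6-FAM). Gain-of-signal fit vs DMSO control.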
# Sequence of Cellular tumor antigen p53 (Homo sapiens) (P04637 whole entry, looked up): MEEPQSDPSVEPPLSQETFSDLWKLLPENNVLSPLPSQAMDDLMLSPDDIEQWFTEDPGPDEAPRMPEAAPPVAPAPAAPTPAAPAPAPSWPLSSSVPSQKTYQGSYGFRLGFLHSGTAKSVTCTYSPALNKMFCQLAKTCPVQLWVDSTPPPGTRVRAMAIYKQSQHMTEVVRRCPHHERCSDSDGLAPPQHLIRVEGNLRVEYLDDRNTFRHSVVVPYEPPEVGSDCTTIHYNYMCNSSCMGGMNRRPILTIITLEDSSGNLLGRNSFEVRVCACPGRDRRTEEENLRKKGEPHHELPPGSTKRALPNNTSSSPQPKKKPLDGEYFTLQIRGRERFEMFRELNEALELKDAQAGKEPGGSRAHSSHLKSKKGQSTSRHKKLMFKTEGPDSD
# Sequence of human Peroxisome Proliferator-activated Receptor alpha (PPARa), PPARA (gene 5465) (Q07869 whole entry, looked up, the tested form may be a part): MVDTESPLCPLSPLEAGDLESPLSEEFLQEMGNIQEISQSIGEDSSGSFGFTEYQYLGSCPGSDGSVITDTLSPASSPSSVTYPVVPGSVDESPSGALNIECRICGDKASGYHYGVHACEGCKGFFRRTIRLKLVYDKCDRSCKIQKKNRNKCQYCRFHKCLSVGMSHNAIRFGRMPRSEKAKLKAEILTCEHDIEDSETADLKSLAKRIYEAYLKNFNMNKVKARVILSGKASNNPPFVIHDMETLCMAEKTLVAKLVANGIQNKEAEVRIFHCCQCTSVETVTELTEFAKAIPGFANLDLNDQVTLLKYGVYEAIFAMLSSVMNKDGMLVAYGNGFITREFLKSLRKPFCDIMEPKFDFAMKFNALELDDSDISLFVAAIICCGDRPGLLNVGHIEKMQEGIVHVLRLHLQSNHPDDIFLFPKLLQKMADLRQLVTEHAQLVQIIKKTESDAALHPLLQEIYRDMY
# Sequence of human Peroxisome Proliferator-activated Receptor delta (PPARd), PPARD (gene 5467) (Q03181 whole entry, looked up): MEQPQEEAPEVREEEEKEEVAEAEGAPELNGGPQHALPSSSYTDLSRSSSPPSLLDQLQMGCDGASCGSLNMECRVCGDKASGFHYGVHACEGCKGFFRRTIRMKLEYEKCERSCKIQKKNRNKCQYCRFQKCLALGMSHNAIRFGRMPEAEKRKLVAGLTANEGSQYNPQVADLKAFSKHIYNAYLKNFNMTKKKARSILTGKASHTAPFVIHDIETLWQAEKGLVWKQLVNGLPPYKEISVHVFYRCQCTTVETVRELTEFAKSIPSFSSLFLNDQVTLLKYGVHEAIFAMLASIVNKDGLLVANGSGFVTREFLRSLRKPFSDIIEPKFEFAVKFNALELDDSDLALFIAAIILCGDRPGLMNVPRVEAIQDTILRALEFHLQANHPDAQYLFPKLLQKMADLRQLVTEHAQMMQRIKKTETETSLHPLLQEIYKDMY
smiles,measurement,setting,value
O=C(NC(=O)c1c(F)cccc1F)Nc1cc(Cl)c(F)c(Cl)c1F,outcome,[1],inactive
same,outcome,[2],inactive
same,outcome,[3],inactive
same,outcome,[4],inactive
C[C@]12CC[C@@H](O)C[C@@H]1CC[C@@H]1[C@@H]2CC[C@]2(C)C(=O)CC[C@@H]12,outcome,[1],inactive
same,outcome,[2],inactive
same,outcome,[3],inactive
same,outcome,[4],inactive
same,outcome,[5],inactive
same,outcome,[6],inactive
same,outcome,[7],inactive
same,outcome,[8],inactive
C#C[C@]1(O)CC[C@H]2[C@@H]3CCC4=CC(=O)CC[C@]4(C)[C@H]3CC[C@@]21C,outcome,[1],inactive
same,outcome,[2],inactive
same,outcome,[3],inactive
same,outcome,[4],inactive
C1CN2CCN1CC2,outcome,[1],inactive
same,outcome,[2],inactive
CCCCC(CC)COC(=O)Cl (centres undefined),outcome,[1],inactive
same,outcome,[2],inactive
same,outcome,[3],inactive
ClCc1ccccc1CCl,AC50,[1],25.1 µM (active)
same,AC50,[2],8.19 µM (active)
same,AC50,[3],21.2 µM (active)
same,AC50,[4],50.7 µM (active)
Clc1ccc(C(Cl)(Cl)Cl)cn1,outcome,[1],inactive
same,outcome,[2],inactive
same,outcome,[3],inactive
same,outcome,[4],inactive
C=CCCl,outcome,[1],inactive
same,outcome,[2],inactive
same,outcome,[3],inactive
same,outcome,[4],inactive
same,outcome,[9],inactive
same,outcome,[10],inactive
CCCCCCCCBr,outcome,[1],inactive
same,outcome,[2],inactive
same,outcome,[3],inactive
same,outcome,[4],inactive
same,outcome,[9],inactive
CS(=O)(=O)c1ccc(C(=O)C2C(=O)CCCC2=O)c(Cl)c1COCC(F)(F)F,outcome,[1],inactive
same,outcome,[2],inactive
same,outcome,[3],inactive
same,outcome,[4],inactive
same,outcome,[9],inactive
Nc1cccnc1,outcome,[1],inactive
same,outcome,[2],inactive
same,outcome,[3],inactive
same,outcome,[4],inactive
same,outcome,[9],inactive
same,outcome,[10],inactive
CCN(CCO)CCO,outcome,[1],inactive
same,outcome,[2],inactive
same,outcome,[3],inactive
same,outcome,[4],inactive
same,outcome,[9],inactive
O=C(O)COc1ccc(Cl)cc1,outcome,[1],inactive
same,outcome,[2],inactive
same,outcome,[3],inactive
same,outcome,[4],inactive
same,outcome,[9],inactive
same,outcome,[10],inactive
Oc1ccc(Cc2ccc(O)cc2)cc1,outcome,[1],inactive
same,AC50,[2],100 µM (active)
same,outcome,[3],inactive
same,outcome,[4],inactive
same,outcome,[5],inactive
same,outcome,[6],inactive
same,outcome,[7],inactive
same,outcome,[8],inactive
same,outcome,[10],inactive
Cc1ccc(CCl)cc1,outcome,[1],inactive
same,outcome,[2],inactive
same,outcome,[3],inactive
same,outcome,[4],inactive
same,outcome,[9],inactive
OC(Cc1ccccc1Cl)(Cn1cncn1)C1(Cl)CC1 (centres undefined),outcome,[1],inactive
same,outcome,[2],inactive
same,outcome,[3],inactive
same,AC50,[4],30 µM (active)
same,outcome,[5],inactive
same,AC50,[6],16.5 µM (active)
same,outcome,[7],inactive
same,outcome,[8],inactive
same,outcome,[10],inactive
c1ccc2c(c1)Oc1ccccc1O2,outcome,[1],inactive
same,AC50,[2],35.4 µM (active)
same,outcome,[3],inactive
same,outcome,[4],inactive
same,outcome,[9],inactive
CCN(N=O)C(N)=O,outcome,[1],inactive
same,outcome,[2],inactive
same,outcome,[3],inactive
same,outcome,[4],inactive
same,outcome,[9],inactive
BrCC(Br)c1ccccc1 (centres undefined),outcome,[1],inactive
same,outcome,[2],inactive
same,outcome,[3],inactive
same,outcome,[4],inactive
same,outcome,[9],inactive
Cc1cccc(C)c1NC(=O)CN1CCCC1=O,outcome,[1],inactive
same,outcome,[2],inactive
same,outcome,[3],inactive
same,outcome,[4],inactive
same,outcome,[9],inactive
CNC(=O)O/N=C/C(C)(C)S(C)(=O)=O,outcome,[1],inactive
same,outcome,[2],inactive
same,outcome,[3],inactive
same,outcome,[4],inactive
same,outcome,[9],inactive
CCC(C)(C#N)N=NC(C)(C#N)CC (centres undefined),outcome,[1],inactive
same,outcome,[2],inactive
same,outcome,[3],inactive
same,outcome,[4],inactive
same,outcome,[5],inactive
same,outcome,[6],inactive
same,outcome,[7],inactive
same,outcome,[8],inactive
same,outcome,[9],inactive
CCOc1ccc(N)cc1,outcome,[1],inactive
same,outcome,[2],inactive
same,outcome,[3],inactive
same,outcome,[4],inactive
same,outcome,[9],inactive
CCCCCCCCCCBr,outcome,[1],inactive
same,AC50,[2],68.6 µM (active)
same,outcome,[3],inactive
same,outcome,[4],inactive
same,outcome,[9],inactive
CCOC(=O)c1ccccc1S(=O)(=O)NC(=O)Nc1nc(Cl)cc(OC)n1,outcome,[1],inactive
same,outcome,[2],inactive
same,outcome,[3],inactive
same,outcome,[4],inactive
same,outcome,[9],inactive
Cc1cc(SCc2sc(-c3ccc(C(F)(F)F)c(F)c3)nc2C)ccc1OCC(=O)O,outcome,[1],inactive
same,outcome,[2],inactive
same,AC50,[3],15.6 µM (active)
same,AC50,[4],47.1 µM (active)
same,AC50,[9],0.201 µM (active)
CC(=O)CN(CC(C)=O)N=O,outcome,[1],inactive
same,outcome,[2],inactive
same,outcome,[3],inactive
same,outcome,[4],inactive
same,outcome,[9],inactive
same,outcome,[10],inactive
Oc1cccc(-c2ccccc2)c1,outcome,[1],inactive
same,AC50,[2],100 µM (active)
same,outcome,[3],inactive
same,outcome,[4],inactive
same,outcome,[5],inactive
same,AC50,[6],20 µM (active)
same,AC50,[7],37.1 µM (active)
same,AC50,[8],20 µM (active)
same,outcome,[9],inactive
same,outcome,[10],inactive
CC1(C)[C@H](C(=O)O[C@H](C#N)c2cccc(Oc3ccccc3)c2)[C@@H]1/C=C(\Cl)C(F)(F)F,outcome,[1],inactive
same,outcome,[2],inactive
same,outcome,[3],inactive
same,outcome,[4],inactive
same,outcome,[5],inactive
same,outcome,[6],inactive
same,outcome,[7],inactive
same,outcome,[8],inactive
same,outcome,[10],inactive
CN(N=O)C(N)=O,outcome,[1],inactive
same,outcome,[2],inactive
same,outcome,[3],inactive
same,outcome,[4],inactive
same,outcome,[9],inactive
CC(=Cc1ccccc1)[N+](=O)[O-],AC50,[1],11.1 µM (active)
same,AC50,[2],2.61 µM (active)
same,outcome,[3],inactive
same,AC50,[4],18 µM (active)
same,AC50,[9],11.1 µM (active)
